Experimental data from PubChem BioAssay (Tox21).
Inconclusive results are not listed. Calls of active or inactive are those of the source. Unless noted, calls come from the whole dose curve; as a rule, active = well fitted curve in the direction sought with a large enough effect in the repeat runs; inconclusive = weak or mixed curves; inactive = no such curve, though single readings can be large; an effect the other way counts as inactive or inconclusive.

Tests used:
[1] = A CellTox Green Cytotoxicity Assay to monitor cytotoxicity in HepG2 cells - 8 hour (AID 1224890); note: nearly all actives have a fitted effect of over 45% in size
How it was run: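 HepG2 cells were seeded together with the CellTox Green dye at 600 cells/well, left 5 h at 37 C/5% CO2, then given compounds in DMSO. Fluorescence from dye bound to dead-cell DNA was read repeatedly over 40 h of treatment at 37 C.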

[2] = qHTS assay to identify small molecule antagonists of the estrogen receptor alpha (ER-alpha) signaling pathway using the BG1 cell line in the presence of 0.1 nM 17-beta-estradiol - cell viability counter screen (AID 1259241); note: nearly all actives have a fitted effect of over 40% in size
How it was run: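 Cells were plated and left 24 hr, compounds in DMSO were pinned in, 17beta-estradiol was added to 0.1 nM final, and after 22 hr CellTiter-Fluor reagent was added for 30 min before fluorescence was read.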

[3] = qHTS assay to identify small molecule antagonists of the androgen receptor (AR) signaling pathway using the MDA cell line in the presence of 0.5 nM R1881 - cell viability counter screen (AID 1259242); note: nearly all actives have a fitted effect of over 45% in size
How it was run: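 MDA-kb2 cells (human breast carcinoma, stably carrying MMTV-luciferase reporter) were exposed to compounds with 0.5 nM R1881 (final) for 16 hr at 37C, 0% CO2; viability then read as live-cell protease fluorescence (CellTiter-Fluor, 30 min) in the same wells.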

[4] = molecular target: Estrogen receptor (Homo sapiens) (UniProt P03372); test: qHTS assay to identify small molecule antagonists of the estrogen receptor alpha (ER-alpha) signaling pathway using the BG1 cell line in the presence of 0.1 nM 17-beta-estradiol (AID 1259244); note: nearly all actives have a fitted effect of over 50% in size
How it was run: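 VM7Luc4E2 cells (endogenous full-length ER-alpha, stable 4xERE-luciferase) were grown 5 days in phenol red-free medium with charcoal-stripped FBS, then exposed 22 h at 37C to compounds plus 0.1 nM (final) 17beta-estradiol; ONE-Glo luminescence read-out.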

[5] = qHTS assay to identify small molecule HDAC inhibitors (AID 1259364); note: nearly all actives have a fitted effect of over 45% in size; note: potency is the fitted concentration of half-maximal effect
How it was run: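 Wild-type HCT-116 cells were plated overnight, exposed to compounds for 2 h at 37 °C, then given HDAC-Glo class I/II luminogenic reagent for 30 min at room temperature before luminescence was read.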

[6] = qHTS assay to identify small molecule HDAC inhibitors - cell viability counter screen (AID 1259365); note: series mostly up to about 92 µM; nearly all actives have a fitted effect of over 50% in size
How it was run: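 Counter screen in wild-type HCT-116 cells: compounds dissolved in DMSO are pin-transferred onto overnight-plated cells and left 2hr at 37C. ATP-based CellTiter-Glo luminescence then measures viable cells.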

[7] = qHTS assay to identify small molecule agonists of the sonic hedgehog signaling (Shh) pathway (AID 1259368; calls by dose curve; note: series mostly up to about 92 µM; nearly all actives have a fitted effect of over 15% in size)
How it was run: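 NIH/3T3-derived 3T3Gli1-Luc cells carrying a stably integrated Gli1 response element–firefly luciferase reporter were plated, left 4 hr at 37 C, then given compounds in DMSO for 24 hr. Luminescence was read 30 min after adding luciferase reagent.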

[8] = molecular target: Estrogen receptor beta (Homo sapiens) (UniProt Q92731); test: qHTS assay to identify small molecule agonists of the estrogen receptor beta (ER-beta) signaling pathway (AID 1259377; active = well fitted activation curve with a large enough effect in the signal ratio in the repeat runs, not every such curve was filed as active; the % refers to the signal ratio)
How it was run: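 Agonist mode cell assay in GripTite HEK293T cells expressing an ER-beta fusion that drives beta-lactamase from an Upstream Activator Sequence; 16 hr compound exposure at 37C, then 2 h LiveBLAzer B/G FRET substrate at room temperature, fluorescence read-out.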

[9] = qHTS assay to identify small molecule agonists of the androgen receptor (AR) signaling pathway in the presence of an antagonist - cell viability counter screen (AID 1259379); note: series mostly up to about 92 µM; nearly all actives have a fitted effect of over 25% in size
How it was run: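 MDA-kb2 human breast carcinoma cells (stable MMTV-luciferase, AR/GR responsive) were seeded 3,000 cells/well, pre-incubated 5 hr at 37C without CO2, then given 3.0uM nilutamide and compounds at 15 concentrations for 16 hr. Viability was read by CellTiter-Fluor fluorescence.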

[10] = qHTS assay to identify small molecule antagonists of the estrogen receptor beta (ER-beta) signaling pathway - cell viability counter screen (AID 1259382); note: series mostly up to about 92 µM; nearly all actives have a fitted effect of over 55% in size
How it was run: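 ER-beta-UAS-bla HEK293T cells (2,000/well, 2% charcoal-stripped FBS) were pre-incubated 6 hr at 37C, then given compound plus 1nM final 17-beta-estradiol for 16 hr. Viability was read in the same wells by CellTiter-Glo luminescence after 30 min at room temperature.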

[11] = molecular target: Estrogen receptor (Homo sapiens) (UniProt P03372); test: qHTS assay to identify small molecule agonists of the estrogen receptor alpha (ER-alpha) signaling pathway in the presence of an antagonist (AID 1259383; calls by dose curve; note: top concentration of the series differs between compounds; nearly all actives have a fitted effect of over 15% in size)
How it was run: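 VM7Luc4E2 cells (endogenous full-length ER-alpha, 4×ERE-luciferase) were precultured 5 days in phenol red-free medium with 10% charcoal-stripped FBS, given 10.0nM ICI-182,780 (final), then treated with compounds at 15 concentrations for 22hr at 37C; luminescence read with ONE-Glo.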

[12] = qHTS assay to identify small molecule agonists or antagonists of the thyroid stimulating hormone receptor (TSHR) signaling pathway - wild type cell line counter screen (AID 1259384; calls by dose curve)
How it was run: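 Wild-type Hek293 cells, 800/well, 18 h at 37C, then compound with Ro20-1724 for 30 min RT. cAMP by HTRF (cAMP-d2/anti-cAMP cryptate), 1 h RT, fluorescence read. 15 concentrations, triplicates.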

[13] = qHTS assay to identify small molecule agonists of the sonic hedgehog signaling (Shh) pathway - cell viability counter screen (AID 1259366); note: nearly all actives have a fitted effect of over 50% in size
How it was run: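 Cells are plated at 2,000 per well and left 4hr at 37C, 5% CO2 before compound addition. After 23hr of treatment, CellTiter-Fluor reagent is added for 1hr at 37C and fluorescence is measured.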

[14] = qHTS assay to identify small molecule antagonists of the sonic hedgehog signaling (Shh) pathway (AID 1259369; calls by dose curve; note: nearly all actives have a fitted effect of over 45% in size)
How it was run: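 NIH/3T3-derived 3T3Gli1-Luc cells with stably integrated Gli1-Luc reporter were preincubated 4hr at 37 C, then given compounds in DMSO plus Shh conditioned medium and incubated 24hr. Firefly luciferase luminescence read after 30min reagent at room temperature.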

[15] = qHTS assay to identify small molecule agonists of the estrogen receptor beta (ER-beta) signaling pathway - cell viability counter screen (AID 1259380); note: nearly all actives have a fitted effect of over 30% in size; note: potency is the fitted concentration of half-maximal effect
How it was run: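 ER-beta-UAS-bla HEK293T cells in medium with 2% charcoal-stripped FBS were preincubated 6 hr at 37C, dosed with compound in DMSO for 16 hr, then after the bla read, CellTiter-Glo was added for 30 min at room temperature; luminescence recorded.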

[16] = molecular target: Estrogen receptor beta (Homo sapiens) (UniProt Q92731); test: qHTS assay to identify small molecule antagonists of the estrogen receptor beta (ER-beta) signaling pathway (AID 1259378; active = well fitted inhibition curve with a large enough effect in the signal ratio in the repeat runs, not every such curve was filed as active; the % refers to the signal ratio)
How it was run: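 ER-beta-UAS-bla HEK293T cells in 2% charcoal-stripped FBS medium treated with compound plus 1nM final 17-beta-estradiol for 16 hr at 37C. Beta-lactamase reporter read by FRET substrate fluorescence after 2 hours at room temperature.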

[17] = qHTS assay to identify small molecule antagonists of the sonic hedgehog signaling (Shh) pathway - cell viability counter screen (AID 1259367); note: nearly all actives have a fitted effect of over 55% in size
How it was run: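 NIH/3T3-derived Gli1-Luc reporter cells, 2,000/well, plated 4 hr before compound addition, then stimulated with conditioned medium for 24 hr at 37C. Viability measured in the same wells by CellTiter-Fluor fluorescence, reagent added at 23 hr for 1 hr.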

Measured: Potency

Estrogen receptor (Homo sapiens), sequence (P03372 whole entry, looked up): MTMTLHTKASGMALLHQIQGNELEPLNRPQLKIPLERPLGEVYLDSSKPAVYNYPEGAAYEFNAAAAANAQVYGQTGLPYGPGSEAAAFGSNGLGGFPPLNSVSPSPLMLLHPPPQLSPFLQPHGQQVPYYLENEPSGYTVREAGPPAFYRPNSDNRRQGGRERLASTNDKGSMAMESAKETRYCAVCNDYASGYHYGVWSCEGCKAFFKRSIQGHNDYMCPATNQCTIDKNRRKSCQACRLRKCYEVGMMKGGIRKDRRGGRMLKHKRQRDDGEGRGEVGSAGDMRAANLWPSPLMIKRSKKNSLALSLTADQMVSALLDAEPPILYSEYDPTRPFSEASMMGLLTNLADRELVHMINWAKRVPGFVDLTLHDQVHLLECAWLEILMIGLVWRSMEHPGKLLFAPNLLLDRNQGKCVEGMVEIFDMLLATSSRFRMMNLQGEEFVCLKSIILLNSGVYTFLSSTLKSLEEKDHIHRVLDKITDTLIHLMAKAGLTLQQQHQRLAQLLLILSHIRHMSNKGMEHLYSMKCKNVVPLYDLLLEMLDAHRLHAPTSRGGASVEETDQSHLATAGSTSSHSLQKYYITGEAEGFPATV
Estrogen receptor beta (Homo sapiens), sequence (Q92731 whole entry, looked up, the tested form may be a part): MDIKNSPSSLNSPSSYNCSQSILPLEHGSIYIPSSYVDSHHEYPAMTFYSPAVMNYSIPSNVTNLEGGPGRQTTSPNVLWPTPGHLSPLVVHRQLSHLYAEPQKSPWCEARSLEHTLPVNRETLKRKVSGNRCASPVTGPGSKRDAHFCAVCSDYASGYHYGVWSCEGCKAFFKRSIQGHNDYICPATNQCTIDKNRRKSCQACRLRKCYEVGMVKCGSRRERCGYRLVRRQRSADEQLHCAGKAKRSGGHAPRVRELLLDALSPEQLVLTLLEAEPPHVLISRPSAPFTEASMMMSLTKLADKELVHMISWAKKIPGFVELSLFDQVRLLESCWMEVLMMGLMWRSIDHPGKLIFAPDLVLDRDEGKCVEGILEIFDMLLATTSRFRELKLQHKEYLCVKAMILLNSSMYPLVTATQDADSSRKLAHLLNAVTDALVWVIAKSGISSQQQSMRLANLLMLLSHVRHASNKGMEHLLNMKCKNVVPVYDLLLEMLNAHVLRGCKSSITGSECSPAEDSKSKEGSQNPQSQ

CCn1nc(Cc2ccccc2)cc1C1CCN(C[C@H]2C[C@H](N(C)[C@@H](C(=O)O)C(C)C)C[C@@H]2c2cccc(F)c2)CC1
not listed: [13] | [14] | [15] | [16] | [17]
inactive: all other assays above

O=P(c1ccccc1)(c1ccccc1)c1ccccc1
not listed: [8] | [9] | [16] | [17]
inactive: all other assays above

CCCCCCOC(=O)c1ccccc1
active: [15] 27.3 µM
not listed: [10] | [17]
inactive: all other assays above

CC(O)CN (stereo not given)
not listed: [17]
inactive: all other assays above

CC(C)(O)C(=O)O
not listed: [4] | [11] | [12]
inactive: all other assays above

COc1ccc(C(=O)Nc2ccccc2)cc1[N+](=O)[O-]
active: [5] 24.5 µM | [15] 30.9 µM
not listed: [8] | [14] | [16]
inactive: all other assays above

COC(=O)c1cc(Cl)ccc1[N+](=O)[O-]
not listed: [17]
inactive: all other assays above
